Test [1] concerns Vero E6 infected with SARS-CoV-2. In words: morphology score (similarity to uninfected cells); higher = more like uninfected cells. To be noted: 24 h.
For test [2] the test system is unchanged. The test can be described thus: SARS-CoV-2 infection rate relative to infected DMSO; higher = more infection, active = 60 or less. To be noted: 24 h.

Structures are written as SMILES.

In turn, `CN(C)C(=O)n1nnnc1Cc1ccc(-c2ccccc2)cc1` (0.833333 µM) showed a morphology score in test [1] of 0.00131. The SARS-CoV-2 infection rate in test [2] is 85% (inactive).
In test [1], `CO[C@H]1C[C@@H]2CC[C@@H](C)[C@@](O)(O2)C(=O)C(=O)N2CCCC[C@H]2C(=O)O[C@H]([C@H](C)C[C@@H]2CC[C@H](n3cnnn3)[C@H](OC)C2)CC(=O)[C@H](C)/C=C(\C)[C@@H](O)[C@@H](OC)C(=O)[C@H](C)C[C@H](C)/C=C/C=C/C=C/1C` [zotarolimus] (0.833333 µM) had a morphology score of -0.292. The SARS-CoV-2 infection rate in test [2] was 119% (inactive).
In the same order, the values of `CC(=O)NNC(=O)N1Cc2ccccc2Oc2ccc(Cl)cc21` (10 µM) are 0.0638 and 97.5% (inactive).
Consider `C=CC(=O)Nc1cccc(Nc2nc(Nc3ccc(OCCOC)cc3)ncc2F)c1` (0.833333 µM), for which the morphology score in test [1] is -0.0246. In test [2], the SARS-CoV-2 infection rate is 116% (inactive).
In test [1], `CC/C(=C(/CC)c1ccc(O)cc1)c1ccc(O)cc1` [diethylstilbestrol] (10 µM) showed a morphology score of -0.0992. Besides, in test [2], the SARS-CoV-2 infection rate was 102% (inactive).
In the same order, the values of `O=C(NCCNCC(O)COc1ccc(O)cc1)N1CCOCC1` (stereo unspecified) [xamoterol] (10 µM) are 0.0295 and 110% (inactive).
In the same order, the values of `O=C(O)CCC(=O)c1ccc(-c2ccccc2)cc1` [fenbufen] (10 µM) are -0.0471 and 104% (inactive).
Compound `Nc1ncc(Cc2ccc(Br)cc2)s1` (10 µM) gave a morphology score in test [1] of 0.13. Also, the SARS-CoV-2 infection rate in test [2] was 102% (inactive).
The matching figures for `O=C1CC[C@@](c2ccccc2)(C2CCN(Cc3ccc(I)cc3)CC2)C(=O)N1` [iododexetimide] (10 µM): -0.0136 and 100% (inactive).
`CS(=O)(=O)Nc1ccc(-c2coc3cc(OCc4cccc(C(=O)O)c4)ccc3c2=O)cc1` (10 µM) came in with a morphology score in test [1] of 0.0543. Further, the SARS-CoV-2 infection rate in test [2] was 97% (inactive).
The matching figures for `Cc1cc(C)c(N(Cc2ccccc2)S(=O)(=O)c2ccc(OCCNC(=O)c3cc4ccccc4o3)cc2)c(C(=O)NO)c1` (0.833333 µM): -0.0297 and 96% (inactive).
`C=C1/C(=C\C=C2/CCC[C@]3(C)[C@@H]([C@H](C)CCCC(O)(C(F)(F)F)C(F)(F)F)CC[C@@H]23)C[C@@H](O)C[C@@H]1O` [falecalcitriol] (10 µM) came in with a morphology score in test [1] of 0.0244. Also, the SARS-CoV-2 infection rate in test [2] was 95.5% (inactive).
In the same order, the values of `Nc1nc2c(ncn2COC(CO)CO)c(=O)[nH]1` [ganciclovir] (10 µM) are 0.108 and 97% (inactive).
In turn, `CCOC(=O)c1c(C)n(C)c2ccc(O)cc12` [mecarbinate] (10 µM) had a morphology score in test [1] of 0.132. Further, in test [2], the SARS-CoV-2 infection rate was 112% (inactive).
As for `COc1cc(N)c(Cl)cc1C(=O)OCCCN1CCCCC1` (10 µM), the morphology score in test [1] was 0.0833. The SARS-CoV-2 infection rate in test [2] was 100% (inactive).
In the same order, the values of `CCC(=O)N[C@@H]1Cc2ccccc2[C@H](c2ccccc2)C1` (10 µM) are -0.0816 and 110% (inactive).
In test [1], `CC(C)N(CCCCOCC(=O)NS(C)(=O)=O)c1cnc(-c2ccccc2)c(-c2ccccc2)n1` [selexipag] (10 µM) yielded a morphology score of -0.0772. Also, in test [2], the SARS-CoV-2 infection rate is 116% (inactive).
In the same order, the values of `NCCCCCc1c[nH]cn1` [impentamine] (10 µM) are 0.128 and 92.5% (inactive).
On to `O=c1[nH]c2cc(C(F)(F)F)c(N3CCOCC3)cc2n(CP(=O)(O)O)c1=O` (10 µM), for which, in test [1], the morphology score was found to be 0.119. In addition, in test [2], the SARS-CoV-2 infection rate is 99% (inactive).
The matching figures for `CC(NC(C)(C)C)C(=O)c1cccc(Cl)c1` (stereo unspecified) [bupropion] (10 µM): 0.00981 and 96.5% (inactive).
In the same order, the values of `CN1C(C(=O)Nc2ccccn2)=C(O)c2ccccc2S1(=O)=O` [piroxicam] (10 µM) are 0.184 and 98.5% (inactive).
In the same order, the values of `CC(=O)N(OCc1ccccc1)[C@@H]1c2cc(C#N)ccc2OC(C)(C)[C@H]1O` (10 µM) are 0.159 and 97.5% (inactive).
In test [1], `C[C@@H]1COCCN1c1cc(C2([S@](C)(=N)=O)CC2)nc(-c2ccnc3[nH]ccc23)n1` (0.833333 µM) had a morphology score of 0.0164. In addition, in test [2], the SARS-CoV-2 infection rate was 90% (inactive).
`Cc1nnc(-c2ccc3occ(-c4ccc([S+](C)[O-])cc4)c3c2)o1` (stereo unspecified) (10 µM) came in with a morphology score in test [1] of -0.00242. Further, in test [2], the SARS-CoV-2 infection rate is 92.5% (inactive).
In the same order, the values of `CN(C)CCCCC(=O)Nc1ccc(NC(=S)NC(=O)c2ccc(C(C)(C)C)cc2)cc1` [tenovin-6] (0.833333 µM) are -0.102 and 86% (inactive).
The matching figures for `NC(=O)c1ccc(N(C(N)=O)c2c(F)cccc2F)nc1-c1ccc(F)cc1F` (10 µM): -0.134 and 111% (inactive).
In the same order, the values of `O=C(O)COc1ccc(/C=C2\SC(=O)NC2=O)cc1` (10 µM) are 0.0392 and 97% (inactive).
In test [1], `NC(=O)N1c2ccccc2C=Cc2ccccc21` [carbamazepine] (10 µM) yielded a morphology score of -0.0216. The SARS-CoV-2 infection rate in test [2] is 108% (inactive).
